# Test results published in PubChem BioAssay (NCI).
# This is part of a sample that, as a whole, favours compounds with a hit. Of some 83,000 tested, about 20% had one in any assay.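 Plates (96-well) were seeded with cells, treated with compound at one concentration, and incubated for 48 hours before percent growth was determined.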 Activity calls are given as the source filed them. How the source made its calls: active means growth percent below 10; inactive means the rest.
# Tested on: MDA-MB-468 breast
# Experiment: NCI-60 one-dose screen, 48 h (100 = growth as untreated, 0 = no growth, -100 = all killed)
# Details: 10 µM unless noted
row,SMILES,growth
1,COc1ccc(Cl)cc1NC(=O)c1cc2c(n1C)-c1nc(NC(=O)C(C)C)sc1CC2,88.5% (inactive)
2,O=C(c1c[nH]c(=O)c(-c2ccccc2)c1)c1ccccc1O,80.8% (inactive)
3,C(=N\Nc1nnc2n1N=C(c1ccccc1)CS2)/c1ccc(OCc2ccccc2)cc1,88.9% (inactive)
4,CN1CCN(c2ccc(C(=O)/C=C/c3cc(F)cc(C(F)(F)F)c3)cc2)CC1,31.5% (inactive)
5,Cc1[nH]c(C(=O)Nc2cccc(OC3CCNCC3)c2)c(Cl)c1Cl,40.9% (inactive)
6,O=C1/C(=C/c2ccc([N+](=O)[O-])cc2)COc2ccc(O)c(O)c21,-90.9% (active)
7,O=C1C(=O)c2cc([N+](=O)[O-])ccc2-c2ccccc21,-96.2% (active)
8,OC(COc1ccccc1Cl)CN1CCN(c2ccc(Cl)cc2)CC1 (stereo not given),95.7% (inactive)
9,COc1ccc(C(C)c2cc(OC)c(OC)c(OC)c2)cc1 (stereo not given),41.6% (inactive)
10,CC1=C/C(=C(\c2cc(C)c(O)c(C(=O)O)c2)c2c(Cl)cccc2Cl)C=C(C(=O)O)C1=O,104% (inactive)
11,O=C(CS)Nc1ccc2ccccc2c1,108% (inactive)
12,O=C(O)c1ccc(Br)nc1,88.6% (inactive)
13,Cc1c(C)c2c(c(C)c1NC(=O)CCCCCCC(=O)O)CCC(C)(CCCC(C)CCCC(C)CCCC(C)C)O2 (stereo not given),90.1% (inactive)
14,OCCn1cccn1,103% (inactive)
15,CCCCCCCCCCCC1=NC(C)(C)CN1C(C)C,-1.36% (active)
16,O=Cc1ccc(O)c2ncccc12,27.4% (inactive)
17,O=C(c1ccccc1)C1C(=O)N2C(=S)N(c3ccccc3)C(=O)C2C1c1ccc(Cl)cc1 (stereo not given),0.678% (active)
18,COC1=CC(c2ccc[nH]2)=N/C1=C\c1[nH]c(C)c(C(=O)CCCCC(=O)Nc2ccccc2)c1C,-10.7% (active)
19,CCCCCCCCO,98.9% (inactive)
20,CC1(COc2ccc3c(c2)ncn3-c2ccc3cccc(N4CCC(N)CC4)c3n2)COC1,-20.6% (active)
21,C[C@]12CCC(=O)C=C1CCC1C2[C@@H](O)C[C@@]2(C)C1CC[C@]2(O)C(=O)COC(=O)CCC(=O)O (stereo not given in full),109% (inactive)
22,CCCCCCCCCCCCCCCCNC(=S)N/N=C/c1ccc(O)cc1O,57.1% (inactive)
23,CC(=O)/C(=C/c1ccc(Cl)cc1)C(=O)c1ccccc1,96.9% (inactive)
24,c1csc(C2=NN3C(C2)c2ccccc2OC3c2ccncc2)c1 (stereo not given),103% (inactive)
25,CCN1CCN(c2cc(C(=O)Nc3nc4ccc(Oc5ccnc(C(=O)NC)c5)cc4s3)cc(C(F)(F)F)c2)CC1,43.3% (inactive)
